# This excerpt belongs to a sample that is enriched for hits.
# TTR transcr act – activators of transthyretin transcription. SH-SY5Y TTR promoter Gaussia luciferase, luminescence; 100% = recombinant luciferase protein wells. 92,000 compounds, 1.3% hits. activation, % at 16.7 µM. AID 1117267;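 active = activation above the mean of all tested compounds plus 3 SD, cut at about 9.5% in these data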;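 note: cells exposed to compounds for one day before reading; 0% = median of all test compound wells on the plate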
# TTR inh HuH7 – HuH7 TTR transcription inhibition, counter-screen; shares compounds with TTR transcr act; HuH7 TTR promoter-Gaussia luciferase reporter, luminescence; inhibition, % at 16.7 µM; 1,100 compounds, 4% hits; AID 1117279;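 active = average inhibition above the solvent-only control wells' mean plus 3 SD, cut at about 15% in these data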;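 note: 0% = cells with DMSO only and 100% = cells with inhibitor control FD; inhibitors lower well luminescence so higher value means more inhibition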
# TTR up confirm – human TTR transcription activation, confirmation; AID 1117280; activation, % at 16.7 µM; 1,100 tested, under 10 active; shares compounds with TTR transcr act; SHSY5Y TTR promoter Gaussia luciferase, luminescence; 100% = purified Lucia enzyme wells, no cells;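 active = mean activation above a set limit taken from the earlier primary screen, cut at about 11% in these data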;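 note: 0% = DMSO-treated cells and 100% = recombinant Lucia luciferase without cells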
# An asterisk follows results filed as active.
SMILES,TTR transcr act,others
CCO[C@@H]1OC(C(=O)N2CCCCCCC2)=C[C@H](c2ccc3c(c2)OCO3)[C@H]1CCCO,4.7,
COc1ccccc1C1=NOC(Cn2c(=O)c3c(ncn3C)n(C)c2=O)C1 (stereo not given),16.4*,TTR inh HuH7=-14.7;TTR up confirm=1.1
CCCN1CCC(=O)N([C@H](CSc2ccc(OC)cc2)CC(C)C)CC1,-2.8,
O=S1(=O)[C@H]2C[C@@H]3C=C[C@@]2(CN1Cc1cccc(F)c1)O3,1.9,
Cc1ccccc1C(=O)NC1CCCCN(Cc2ccc(Cl)cc2)C1=O (stereo not given),0.9,
Cc1ccc(NC(=O)COc2ccccc2C(=O)NCc2ccccc2)cc1,1.8,
COC(=O)c1cccc(Cn2ccc3ccc(-c4ccc5ccn(C(=O)C6CC6)c5c4)cc32)c1,1.6,
COc1cccc(NC(=O)CN(C)C(=O)c2c(-c3c(F)cccc3Cl)noc2C)c1,1.3,
CCSc1nc(C)c(C(C)=O)cc1C#N,0.0,
Cn1nnnc1NCc1cccc(Cl)c1,-0.3,
COCCN(Cc1cc2ccc(C)cc2[nH]c1=O)S(=O)(=O)c1ccccc1,-2.5,
COc1cc(C(=O)NC(C)c2cccc3ccccc23)cc(OC)c1OC (stereo not given),18.4*,TTR inh HuH7=-35.2;TTR up confirm=0.0
O=C(C(c1ccccc1)C(O)c1ccccc1)N1CCOCC1 (stereo not given),-1.3,
COc1ccccc1C(=O)N1CCc2ccccc21,-2.0,
Cc1ccc(C(=O)OCC(=O)NC2CCCc3ccccc32)o1 (stereo not given),18.1*,TTR inh HuH7=-9.0;TTR up confirm=-0.4
COc1ccc(CCN2CC(C(=O)NCc3nc4ccccc4n3C)CCC2=O)cc1 (stereo not given),-0.9,
OC1(Cc2ccccc2)CCN(c2ncnc3sccc23)CC1,-3.8,
Cc1ccc(CN2CCCCC(NC(=O)C(C)(C)C)C2=O)cc1 (stereo not given),-1.3,
Brc1cccc(Cn2ccc3ccc(-c4ccc5ccn(Cc6cccc(Br)c6)c5c4)cc32)c1,-0.8,
CCN(C(=O)[C@@H](C)[C@@H](O)c1ccc2ccccc2c1)c1ccccc1,-1.5,
O=C1c2ccccc2C(O)N1c1ccccc1 (stereo not given),-0.5,
O=C(COC(=O)COc1ccccc1)Nc1ccc2c(c1)OCCO2,-1.4,
CC(CC12CC3CC(CC(C3)C1)C2)NCc1ccccc1O (stereo not given),-2.2,
NC(=O)C1CCN(c2nc(-c3ccc4c(c3)CCO4)cs2)CC1,1.5,
CCOc1ccc(/C=N/n2nnnc2N)cc1O,1.4,
SMILES,TTR transcr act,others
COc1cc(OC)c2ccc(=O)oc2c1C(CC(=O)N1CCOCC1)c1ccc2c(c1)OCO2 (stereo not given),14.4*,TTR inh HuH7=-0.1;TTR up confirm=-1.2
COC(=O)Cn1c(=NC(=O)c2ccc(OC)c(OC)c2)sc2cc(OC)ccc21,11.6*,TTR inh HuH7=-1.8;TTR up confirm=-0.5
Cc1ccc(Nc2cc(Cl)nc(N)n2)c([N+](=O)[O-])c1,3.8,
CN(C(=O)c1ccccc1-c1ccccc1C(=O)O)c1ccccc1,-0.9,
FC(F)(F)c1ccccc1Cn1ccc2ccc(-c3ccc4ccn(Cc5ccccc5)c4c3)cc21,-1.7,
Cc1cccc2c3nc4ccccc4nc3n(C)c12,-0.5,
CC(C(=O)NC1CCCCC1)N(Cc1ccc(F)cc1)C(=O)c1snc(C(N)=O)c1N (stereo not given),2.2,
CCCCc1ccc2nc(NC(=O)c3ccco3)sc2c1,0.3,
COc1ccc(N2CCN(C(=O)c3ccc(CS(=O)Cc4ccc(Cl)cc4)o3)CC2)cc1 (stereo not given),0.5,
COc1cccc(OC)c1NC(=O)OCCN1CCCC12CCC(c1ccccc1)CC2 (stereo not given),0.9,
O=C(NCC(c1ccccc1)c1ccccc1)[C@H](Cc1ccccc1)NC1(C(=O)NC2CCCCC2)CCOCC1,-1.0,
Cc1c(C)n(CC(O)CSc2ccccc2)c2ccccc12 (stereo not given),0.9,
Cc1cccc(C)c1NC(=O)c1ccc(OCc2c(C)noc2C)cc1,-1.1,
Cc1noc(NS(=O)(=O)c2ccc(NC(=O)c3ccc(F)cc3)cc2)c1C,-2.0,
Cc1cc2nc(-c3ccc(F)cc3)c(CC3CCCCC3)n2c(C)c1Br,1.7,
CCOc1cc(CNCCCN2CCOCC2)ccc1OCC(=O)NC(C)(C)C,1.0,
Cc1ccccc1Cn1ccc2ccc(-c3ccc4ccn(Cc5ccccc5)c4c3)cc21,-0.7,
Cc1ccc2nc(SCCC#N)nc(C)c2c1,-2.7,
CCOCCn1c(CN2CCc3ccccc3C2)nc2c1c(=O)n(C)c(=O)n2C,12.8*,TTR inh HuH7=2.5;TTR up confirm=-0.5
CC(C)(C)OC(=O)NCCc1nnc(SCc2ccccc2)o1,-2.4,
CCOc1ccc(/C=N/n2nnnc2N)cc1OCC,0.2,
CCc1nc2c(OCCn3cccc3)cccn2c1N(C=O)Cc1ccccc1,2.4,
CCCCNC(=O)O[C@H]1CC[C@@]23CCCN2C(=O)CCC[C@H]3[C@H]1C,-0.5,
CCCn1c(=N)n(CC(=O)c2cccs2)c2ccccc21,3.6,
O=C(NCc1ccc(F)cc1)c1cc(-c2ccncc2)nc2ccccc12,-2.9,
SMILES,TTR transcr act,others
Cc1ccccc1C(=O)NCC(=O)NNC(=O)c1cccc(Cl)c1,19.0*,TTR inh HuH7=-11.8;TTR up confirm=-0.3
COC(=O)C[C@H]1CC[C@@H]2[C@H](COc3ccc(NC(=O)c4cccc(Cl)c4)cc3C(=O)N2C)O1,2.7,
COc1cc(Br)c(C(C)NC(=O)c2cccc(Br)c2)cc1OC (stereo not given),-1.3,
C=CC(=O)NC1CCCCN(C(C)C)C1=O (stereo not given),11.6*,TTR inh HuH7=-10.6;TTR up confirm=-0.6
CC(C)N1CCCCC(NC(=O)c2ccccc2)C1=O (stereo not given),0.9,
CCOC(=O)[C@]12CCCC=C1N(CCCOC)C(=O)[C@@H]2CC(=O)NCC12CC3CC(CC(C3)C1)C2,2.7,
CCN(CC)S(=O)(=O)c1cc(NS(=O)(=O)c2cccc(C(=O)O)c2)ccc1C,11.3*,TTR inh HuH7=-9.2;TTR up confirm=0.4
CC(=O)c1cc(C(C)=O)c(C)nc1C,9.9*,TTR inh HuH7=-7.4;TTR up confirm=12.8*
COc1ccc(CNC(=O)OC2CC3CC2[C@H]2CCCCN2C3)cc1 (stereo not given in full),-0.6,
Cc1ccc(-n2c(=O)c3c4c(sc3n3c(=S)[nH]nc23)CCC4)cc1,14.7*,TTR inh HuH7=-8.5;TTR up confirm=2.0
Cc1ccc[n+](CC(=O)Nc2ccc(N(C)C)cc2)c1,-1.2,
O=C(CN1C(=O)NC2(CCCCC2)C1=O)Nc1ccc(N2CCCCC2)cc1,10.4*,TTR inh HuH7=-3.5;TTR up confirm=-0.1
Nc1cc(C(=O)N2CCN(c3cccc(Cl)c3)CC2)ccc1N1CC2CC(C1)c1cccc(=O)n1C2 (stereo not given),-2.0,
Cc1ccccc1Nc1nc(-c2ccccc2)c(C(=O)Nc2cccnc2)s1,13.5*,TTR inh HuH7=-13.4;TTR up confirm=-0.8
Cc1ccccc1C(=O)Oc1ccc2ccc(O)cc2c1,-0.3,
Cc1cc(C)cc(NC(=O)OC2CC3CC2[C@H]2CCCCN2[C@H]3C)c1 (stereo not given in full),2.2,
CCOc1cc(C(=O)NC(C)CC)cc(OCC)c1OCC (stereo not given),-3.3,
O=C(OCc1cn(Cc2cccc(Cl)c2)nn1)N1CCCC1,1.0,
Cc1cccc(NC(=S)Nc2cccc(C)n2)n1,1.0,
C=CCC1c2cccc(C(=O)O)c2C(=O)N1c1ccc(F)cc1 (stereo not given),11.7*,TTR inh HuH7=7.7;TTR up confirm=0.3
